# Screening data (PubChem)
# The list is not random: actives were taken first. Their share in the collection is about 6.1%.
# D3 antag: qHTS of D3 Dopamine Receptor Antagonist: qHTS; D(3) dopamine receptor (Homo sapiens), P35462; D3R cells, DiscoveRx beta-arrestin luminescence, antagonist mode; hits give low values; max response, negative = inhibition, %; hit rate 2.5% among 360,000; in the data active = max response below about -50%; inconclusive = no clear call, values can overlap the other calls; note: % is set by controls: 0 for no effect and ±100 for the full control effect
#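 Cells expressing the human receptor were seeded at 1500 cells/well, incubated overnight at 37 degrees C in 5% CO2, then exposed to library compounds with dopamine controls for 90 minutes at 37 degrees C before luminescent detection.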
# ERG Ets-DNA blk: qHTS for Small Molecule Inhibitors of the ERG Ets/DNA interaction; fluorescence polarization, His-ERG Ets domain / labelled DNA; Potency, µM (series often up to 76.9 µM), for the others: top-dose FP activity, negative = inhibition, most hits filed as inhibitors; Transcriptional regulator ERG (Homo sapiens), P11308; hit rate 0.028% among 370,000; AID 624246, 2012; active = well fitted inhibition curve with a large enough effect in the polarisation, with a control signal flat; inconclusive = small, poorly fitted or top-dose-only effect, or effect the other way, or a change in a side signal; inactive = no such curve, though single readings can be large or run the other way; the % refers to the polarisation;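 note: polarization taken with two DNA probes labelled with fluorescein and Texas red; potency is the fitted concentration of half-maximal effect; % of control where 0% means no effect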
# Target sequence (P11308 whole entry, looked up, the tested form may be a part): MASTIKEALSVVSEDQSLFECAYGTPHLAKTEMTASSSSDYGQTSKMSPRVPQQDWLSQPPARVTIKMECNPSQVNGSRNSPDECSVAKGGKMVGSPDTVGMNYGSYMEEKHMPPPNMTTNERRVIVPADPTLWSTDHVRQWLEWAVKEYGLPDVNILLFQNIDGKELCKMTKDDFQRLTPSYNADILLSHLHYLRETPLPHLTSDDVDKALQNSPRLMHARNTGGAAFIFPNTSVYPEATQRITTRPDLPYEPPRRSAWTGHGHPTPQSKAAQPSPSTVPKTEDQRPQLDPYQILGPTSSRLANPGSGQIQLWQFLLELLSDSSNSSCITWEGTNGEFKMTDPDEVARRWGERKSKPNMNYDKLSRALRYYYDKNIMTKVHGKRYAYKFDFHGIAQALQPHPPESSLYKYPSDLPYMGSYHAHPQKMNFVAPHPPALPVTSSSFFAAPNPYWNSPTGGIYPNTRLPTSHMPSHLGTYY
#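 His-tagged ERG Ets domain (1 uM in the protein solution; 300mM KCl, 50mM Tris-HCl, 1mM EDTA, 1mM DTT, pH 7.5) received compound, then a probe mix of 5 nM fluorescein-DNA and 100nM Texas-615-DNA. Fluorescence polarization was read for both dyes.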
# DRD3 agonist: qHTS of D3 Dopamine Receptor Agonist: qHTS | D(3) dopamine receptor (Homo sapiens), P35462 | D3R DiscoveRx beta-arrestin cells, luminescence, 90 min | max activation, % | hit rate 0.58% among 410,000 | AID 652048, 2013; in the data active = max activation above about 30%; note: 0% is about no effect
#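 Agonist-mode cell screen: cells plated at 1500/well and incubated overnight at 37 °C, then exposed to library compounds for 90 min at 37 °C. Detection reagent was added for 30–60 min at room temperature, and luminescence was read.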
# D1 potentiator: Potentiators of Human D1 Dopamine Receptor: qHTS; HEK293 TREx D1 cells, calcium flux, dopamine EC20 potentiation; potentiation, % at 10 µM; hit rate 0.036% among 360,000; AID 504651, 2011; in the data active = potentiation above about 30%; note: 0% is about no effect
# D1 antagonist: Antagonist of Human D 1 Dopamine Receptor: qHTS; D(1A) dopamine receptor (Homo sapiens), P21728; HEK293 TREx D1 cells, calcium flux, dopamine EC80; hits give low values; activity change, negative = inhibition, % at 10 µM; hit rate 3.2% among 360,000; AID 504652, 2011; in the data active = activity change below about -30%; note: % is set by controls: 0 for no effect and ±100 for the full control effect
#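 Tetracycline-induced HEK293 Trex D1 cells, force-coupled to calcium, dye-loaded; compounds added and read 180 s, then EC80 dopamine added and calcium flux tracked kinetically another 180 s.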
# D1 agonist: Allosteric Agonists of the Human D1 Dopamine Receptor: qHTS | AID 504660, 2011 | activation, % at 2 µM | hit rate 1% among 360,000 | HEK293 T-REx D1 cells, calcium flux, agonist mode; in the data active = activation above about 30%; note: 0% is about no effect
#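 Inducible HEK293 T-REx D1 cells, force-coupled to calcium signalling, were plated at 4000 cells/well with tetracycline and held overnight at 30 C. After no-wash calcium dye loading, compound-evoked calcium rise over 180 s flagged agonists.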
# Starred values were filed as active, the others as inactive; ? = inconclusive; . = no result given; ! = repeats disagree.
SMILES,D3 antag,ERG Ets-DNA blk,DRD3 agonist,D1 potentiator,D1 antagonist,D1 agonist
O=C(CN1CCN(C(=O)CCC(=O)N2CCC(c3ccccc3)=N2)CC1)Nc1ccc(F)cc1,-16,0%,-12,-6,-41*,4
Cc1ccc(NC(=O)COC(=O)Cn2c(C)csc2=O)cc1C,-12,-3%,-4,-2,-35*,3
COc1ccc([C@@H]2COc3c(ccc4c3C=CC(C)(C)O4)C2)c(OC)c1,0,-4%,33*,.,.,.
OC(C#CCN1CCCC1)c1ccccc1 (stereo not given),4,.,-7,0,12,6
CCN(C[C@H]1N[C@@](Cc2ccccc2)(C(=O)OC)[C@H]2C(=O)N(Cc3ccccc3)C(=O)[C@@H]12)C(=O)C1CCCCC1,-57*,-8%,-26,.,.,.
CC(C)NC(=O)CNc1ccc(C(F)(F)F)cc1[N+](=O)[O-],6,-3%,-4,-14,-30*,2
CN(Cc1ccccc1)C(=O)c1cccc(NC(=O)Cc2ccc(NC(=O)C3CCN(C(=O)CCc4ccccc4)CC3)cc2)c1,44,-5%,78*,.,.,.
CCn1nc(NC(=O)Cc2ccc(OC)cc2)c2cc3cccc(C)c3nc21,-13,2%,-10,0,-5,1
CC1=C(C(=O)OC(C)C)C(c2cccnc2)n2ncnc2N1 (stereo not given),9,6%,1,.,-34*,1
O=c1oc2cc(O)ccc2cc1-c1ccccc1,17,-7%,-12,2,-3,2
CCOC(=O)CN1C(=O)C(=O)N(Cc2c(F)cccc2Cl)C1=O,-6,-11%,7,5,5,5
COc1ccc(-n2c(=S)[nH]c3cc(C(=O)NCc4ccco4)ccc3c2=O)c(OC)c1,-61*,-4%,-3,-3,-2,3
O=C(Nc1ccc2c(c1)OCCO2)N1CCN(c2ccccc2)CC1,-52*,-2%,-2,-9,-46*,6
Clc1ccc(CN2CCSCC2)cc1Cl,-11,-13%,-14,-2,-20,1
COc1cc(-c2c(C#N)c(N)nc3c2c(C)nn3-c2ccc(C)c(C)c2)cc(OC)c1OC,6,3%,60*,-4,2,8
COc1ccc(CC(=O)N2CCN=C2SC)cc1,28,4%,6,.,-79*,3
CSc1ccc(CN2CCC(CO)(CCOc3ccccc3)CC2)cc1,-14,-4%,-18,-8,5,41*
O=C(c1ccc([N+](=O)[O-])c(CS(=O)(=O)c2ccc(Cl)cc2)c1)N1CCCCC1,3,-7%,4,-2,-8,7
COc1ccc(OC(F)(F)F)cc1CC1(C)C(=O)Nc2cccc(Cl)c21 (stereo not given),-10,.,4,.,.,.
CCOC(=O)C1=C(O)/C(=C/c2ccccn2)SC1=Nc1ccc(Cl)cc1,-6,0%,0,-7,-33*,2
Cc1ccc(OCC(=O)NNC(=S)NC(=O)c2ccc(Br)o2)c(C)c1,6,0%,3,2,-13,41*
Cc1cc(Nc2cccc(C(F)(F)F)c2)ncn1,.,5%,5,-1,-8,-1
O=C(NC(c1ccc2c(c1)OCO2)c1ccccn1)C1CCN(CCOc2ccc(Cl)cc2Cl)CC1 (stereo not given),-75*,.,-11,.,.,.
CCC(SC1=NCCS1)C(=O)Nc1ccc(S(N)(=O)=O)cc1 (stereo not given),-22,-9%,-15,-12,-46*,8
O=C(COC(=O)Cc1ccc(F)cc1)NCCc1ccccc1,-11,-3%,-1,-3,-5,2
SMILES,D3 antag,ERG Ets-DNA blk,DRD3 agonist,D1 potentiator,D1 antagonist,D1 agonist
Cc1c(NC(=O)c2cc(-c3cccs3)nc3ccccc23)c(=O)n(-c2ccccc2)n1C,26,4%,4,-5,-16,0
O=C(Nc1cccc(Cl)c1)Nc1nnc(CC2=CCCCC2)s1,14,4%,33*,1,4,9
O=C(OCCOc1ccccc1)c1cc(S(=O)(=O)N2CCOCC2)c(Cl)cc1Cl,?,.,-2,.,.,.
O=C(COc1ccc([N+](=O)[O-])cc1)NNC(=O)Nc1ccc([N+](=O)[O-])cc1,?,2%,-7,-6,-22,15
Cc1cccc(NC(=O)C(=O)NCc2ccccn2)c1,-10,.,-19,-2,-5,1
Cc1ccc(Cl)cc1-n1ncc2c(NCc3ccc(F)cc3)ncnc21,.,-4%,9,3,-61*,77*
COc1ccc(-c2nc3ccccc3n2Cc2ccc(Cl)cc2)cc1,.,1%,-17,-3,-32*,25
O=C(Nc1ccccc1C(=O)O)c1ccc(NC(=O)C2CCCO2)cc1 (stereo not given),9,-14%,-2,-3,-2,2
CCOC(=O)/C(C#N)=C\c1cn(C)c2ccccc12,-2,-4%,3,-4,-32*,3
CC(C)c1ccc(C2NC(=O)NC3=C2CCc2ccccc23)cc1 (stereo not given),12,-2%,2,0,-3,3
Cc1nn(C)c(C(=O)NNC(=S)NCc2ccccc2)c1Cl,-4,-9%,-1,-6,-32*,6
CCOC(=O)c1cnc2ccc(OCC)cc2c1NCc1ccccc1,15,12%,48*,-11,-32*,11
CC(NC(=S)Nc1ccc(OC(F)F)cc1OC(F)F)C(C)(C)C (stereo not given),-3,13%,-24,-2,-25,13
CCCN1C(=O)NC2(O)C(=O)c3ccccc3C12O (stereo not given),2,8%,0,0,-2,3
CCc1ccccc1NC(=O)N1CCN(c2cc(-c3noc(C)n3)ccc2C)CC1,.,-1%,-10,-1,7,1
